# Measurements taken from the supplement of paper PMC8728848.
# The sample as a whole holds a higher share of the strongest signals than the screen did.
# Experiments:
# Assay in all cases: glycan array binding signal (z-score within array); higher = stronger binding
# Conditions in all cases: glycan notation: IUPAC condensed, linker removed
# Gal3S(b1-4)Glc6S = target: Gal3S(b1-4)Glc6S
# Outline: (§1)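 The Consortium for Functional Glycomics database supplied 3228 glycan arrays, of which those lacking an available protein sequence were dropped. The binding signal, a within-array Z-score, was averaged across arrays of the same protein sequence and across linkers. Negative scores can be read as non-binding.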
# Gal3S6S(b1-4)GlcNAc6S = target: Gal3S6S(b1-4)GlcNAc6S
# Outline: as §1
# GalNAc(b1-4)Gal(b1-4)Glc = target: GalNAc(b1-4)Gal(b1-4)Glc
# Outline: as §1
# [1] = target: GalNAc(b1-4)GlcNAc(b1-2)Man(a1-3)[GalNAc(b1-4)GlcNAc(b1-2)Man(a1-6)]Man(b1-4)GlcNAc(b1-4)GlcNAc
# Outline: as §1
# [2] = target: Glc(a1-6)Glc(a1-6)Glc(a1-6)Glc
# Outline: as §1
# [3] = target: GlcNAc(a1-4)Gal(b1-4)GlcNAc(b1-3)Gal(b1-4)[Fuc(a1-3)]GlcNAc(b1-3)Gal(b1-4)[Fuc(a1-3)]GlcNAc
# Outline: as §1
# [4] = target: GlcNAc(b1-2)Gal(b1-3)GalNAc
# Outline: as §1
# [5] = target: GlcNAc(b1-2)[GlcNAc(b1-4)]Man(a1-3)[GlcNAc(b1-4)][GlcNAc(b1-2)[GlcNAc(b1-6)]Man(a1-6)]Man(b1-4)GlcNAc(b1-4)GlcNAc
# Outline: as §1
# [6] = target: GlcNAc(b1-3)Gal(b1-4)GlcNAc(b1-3)Gal(b1-4)GlcNAc(b1-3)Gal(b1-4)GlcNAc(b1-2)[GlcNAc(b1-3)Gal(b1-4)GlcNAc(b1-3)Gal(b1-4)GlcNAc(b1-3)Gal(b1-4)GlcNAc(b1-6)]Man(a1-6)[GlcNAc(b1-3)Gal(b1-4)GlcNAc(b1-3)Gal(b1-4)GlcNAc(b1-3)Gal(b1-4)GlcNAc(b1-2)Man(a1-3)]Man(b1-4)GlcNAc(b1-4)[Fuc(a1-6)]GlcNAc
# Outline: as §1
# [7] = target: GlcNAc(b1-3)Gal(b1-4)GlcNAc(b1-3)Gal(b1-4)GlcNAc(b1-3)Gal(b1-4)GlcNAc(b1-3)Gal(b1-4)GlcNAc(b1-2)[GlcNAc(b1-3)Gal(b1-4)GlcNAc(b1-3)Gal(b1-4)GlcNAc(b1-3)Gal(b1-4)GlcNAc(b1-3)Gal(b1-4)GlcNAc(b1-6)]Man(a1-6)[GlcNAc(b1-3)Gal(b1-4)GlcNAc(b1-3)Gal(b1-4)GlcNAc(b1-3)Gal(b1-4)GlcNAc(b1-3)Gal(b1-4)GlcNAc(b1-2)Man(a1-3)]Man(b1-4)GlcNAc(b1-4)[Fuc(a1-6)]GlcNAc
# Outline: as §1
# [8] = target: GlcNAc(b1-4)GlcNAc(b1-4)GlcNAc(b1-4)GlcNAc(b1-4)GlcNAc
# Outline: as §1
# [9] = target: GlcNAc(b1-4)GlcNAc(b1-4)GlcNAc(b1-4)GlcNAc(b1-4)GlcNAc(b1-4)GlcNAc
# Outline: as §1
# [10] = target: Neu5Ac(a2-3)Gal(b1-3)GlcNAc(b1-2)[Neu5Ac(a2-3)Gal(b1-3)GlcNAc(b1-4)]Man(a1-6)[Neu5Ac(a2-3)Gal(b1-3)GlcNAc(b1-2)Man(a1-3)]Man(b1-4)GlcNAc(b1-4)GlcNAc
# Outline: as §1
# [11] = target: Neu5Ac(a2-3)Gal(b1-3)GlcNAc(b1-6)GalNAc
# Outline: as §1
# [12] = target: Neu5Ac(a2-3)Gal(b1-4)GlcNAc(b1-2)Man(a1-3)[Neu5Ac(a2-6)Gal(b1-4)GlcNAc(b1-2)Man(a1-6)]Man(b1-4)GlcNAc(b1-4)GlcNAc
# Outline: as §1
# [13] = target: Neu5Ac(a2-3)Gal(b1-4)[Fuc(a1-3)]GlcNAc(b1-6)[Gal(b1-3)]GalNAc
# Outline: as §1
# [14] = target: Neu5Ac(a2-3)Gal6S(b1-4)GlcNAc
# Outline: as §1
# [15] = target: Neu5Ac(a2-6)Gal(b1-4)GlcNAc(b1-2)Man(a1-3)[Neu5Ac(a2-6)Gal(b1-4)GlcNAc(b1-2)Man(a1-6)]Man(b1-4)GlcNAc(b1-4)GlcNAc
# Outline: as §1
# [16] = target: Neu5Ac(a2-6)Gal(b1-4)GlcNAc(b1-2)Man(a1-3)[Neu5Ac(a2-6)Gal(b1-4)GlcNAc(b1-2)Man(a1-6)]Man(b1-4)GlcNAc(b1-4)[Fuc(a1-6)]GlcNAc
# Outline: as §1
# [17] = target: Neu5Ac(a2-6)GalNAc(b1-4)GlcNAc6S
# Outline: as §1
# [18] = target: Neu5Ac(a2-8)Neu5Ac(a2-3)Gal(b1-3)GalNAc(b1-4)[Neu5Ac(a2-3)]Gal(b1-4)Glc
# Outline: as §1
# [19] = target: Neu5Ac(a2-8)Neu5Ac(a2-3)[GalNAc(b1-4)]Gal(b1-4)Glc
# Outline: as §1
# [20] = target: Neu5Ac(a2-8)Neu5Ac(a2-8)Neu5Ac(a2-3)[Gal(b1-3)GalNAc(b1-4)]Gal(b1-4)Glc
# Outline: as §1
# [21] = target: Neu5Ac(a2-8)Neu5Ac(a2-8)Neu5Ac(a2-8)Neu5Ac(a2-3)[GalNAc(b1-4)]Gal(b1-4)Glc
# Outline: as §1
# [22] = target: Neu5Ac(a2-8)Neu5Gc(a2-3)Gal(b1-4)GlcNAc
# Outline: as §1
binder,measurement,setting,value
OGAA (protein) MVQKESQATLEERESELSSNPAASAGASLEPPAAPAPGEDNPAGAGGAAVAGAAGGARRFLCGVVEGFYGRPWVMEQRKELFRRLQKWELNTYLYAPKDDYKHRMFWREMYSVEEAEQLMTLISAAREYEIEFIYAISPGLDITFSNPKEVSTLKRKLDQVSQFGCRSFALLFADIDHNMCAADKEVFSSFAHAQVSITNEIYQYLGEPETFLFCPTEYCGTFCYPNVSQSPYLRTVGEKLLPGIEVLWTGPKVVSKEIPVESIEEVSKIIKRAPVIWDNIHANDYDQKRLFLGPYKGRSTELIPRLKGVLTNPNCEFEANYVAIHTLATWYKSNMNGVRKDVVMTDSEDSTVSIQIKLENEGSDEDIETDVLYSPQMALKLALTEWLQEFGVPHQY,glycan array binding signal (z-score),Gal3S(b1-4)Glc6S,-0.088
same,glycan array binding signal (z-score),Gal3S6S(b1-4)GlcNAc6S,-0.045
same,glycan array binding signal (z-score),GalNAc(b1-4)Gal(b1-4)Glc,-0.096
same,glycan array binding signal (z-score),[1],-0.075
same,glycan array binding signal (z-score),[2],-0.081
same,glycan array binding signal (z-score),[3],0.075
same,glycan array binding signal (z-score),[4],-0.094
same,glycan array binding signal (z-score),[5],-0.071
same,glycan array binding signal (z-score),[6],-0.048
same,glycan array binding signal (z-score),[7],-0.029
same,glycan array binding signal (z-score),[8],-0.126
same,glycan array binding signal (z-score),[9],-0.102
same,glycan array binding signal (z-score),[10],0.068
same,glycan array binding signal (z-score),[11],-0.047
same,glycan array binding signal (z-score),[12],-0.118
same,glycan array binding signal (z-score),[13],-0.025
same,glycan array binding signal (z-score),[14],-0.047
same,glycan array binding signal (z-score),[15],-0.079
same,glycan array binding signal (z-score),[16],-0.088
same,glycan array binding signal (z-score),[17],-0.012
same,glycan array binding signal (z-score),[18],-0.107
same,glycan array binding signal (z-score),[19],-0.086
same,glycan array binding signal (z-score),[20],-0.094
same,glycan array binding signal (z-score),[21],-0.107
same,glycan array binding signal (z-score),[22],-0.042
